Results as given in PubChem BioAssay AID651719 (The Scripps Research Institute Molecular Screening Center, 2012).
Screen size: about 360,000 compounds; about 1,600 (0.44%) were called active. For the sample, actives were picked, then their nearest neighbours and some compounds at random. A number with no mark means an inactive call.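 Rule for the calls: active = inhibition above the screen-wide average plus 3 SD (cut at about 13% in these data); inactive = the rest.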

target: Galanin receptor type 3 (Homo sapiens) (UniProt O60755); experiment: GalR3 antagonists in HEK293 cells, primary screen, cell-based, fluorescence readout (AID 651719); conditions: HEK293 GalR3-CNG cAMP membrane potential fluorescence; at 3 µM; hits give high values; galR3 body fused to GalR1 C-terminus;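 note: forskolin and galanin both at EC90 stimulate the cells; cAMP rise reported by CNG channel membrane potential dye signal; 0% = forskolin plus galanin with DMSO and 100% = forskolin alone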
Sequence (O60755 1-299 limits assumed): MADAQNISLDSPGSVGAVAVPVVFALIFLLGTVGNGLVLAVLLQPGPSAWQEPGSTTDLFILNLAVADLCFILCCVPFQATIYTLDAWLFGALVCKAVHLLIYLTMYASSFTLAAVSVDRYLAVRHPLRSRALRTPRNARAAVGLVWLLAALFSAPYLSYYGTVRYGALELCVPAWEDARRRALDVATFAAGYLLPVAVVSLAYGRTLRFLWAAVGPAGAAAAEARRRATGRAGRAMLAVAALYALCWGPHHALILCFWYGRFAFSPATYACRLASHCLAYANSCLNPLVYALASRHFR

Row | SMILES | inhibition
1 | COc1cc(NC(=O)c2cc([N+](=O)[O-])ccc2Br)ccc1NC(=O)c1ccco1 | 22.4% (active)
2 | Cc1cc(N2CCN(C(=O)OC(C)(C)C)C[C@H]2C)ccc1N1CCN(Cc2ccccc2)[C@H](C)C1 | -6.01%
3 | COc1ccc(C(C)(O)c2nc(-c3ccc(C)c(C)c3)cs2)cc1 (stereo unspecified) | -5.12%
4 | COC(=O)Cc1ccc(OCC(=O)Nc2ccc(OC(F)(F)F)cc2)cc1 | 0.64%
5 | CCCCCCCCn1c2c(c(=N)c3c1CCC3)CCCC2 | 30.2% (active)
6 | Cn1c(N)c(C(=O)COC(=O)COc2ccc(Cl)cc2)c(=O)n(C)c1=O | -5.52%
7 | O=C(NCC(=O)N(c1ccccc1)C(C(=O)NCC1CCCO1)c1ccccc1)c1cccs1 (stereo unspecified) | 0.38%
8 | O=C(C(=O)N1CCC(CNS(=O)(=O)Cc2ccccc2)CC1)c1cc2ccccc2o1 | -6.6%
9 | O=C(NNC(=O)c1ccc(-n2cncn2)c([N+](=O)[O-])c1)c1ccccc1 | -6.89%
10 | Cc1cc(NCCc2c[nH]c3ccccc23)ccc1Oc1cccnc1 | -8.42%
11 | CCOc1ccccc1C(=O)N1CCC[C@@H]1C(=O)N1CCC[C@H]1C(=O)NCc1ccccc1 | -4.67%
12 | CCOC(=O)c1c(NC(=O)CSc2nnc(CNc3ccc(C)cc3C)o2)sc(C)c1C | -5.1%
13 | O=C(CCc1ccccc1)Nc1nn[nH]n1 | -3.85%
14 | Cc1ccc(C)c(CN2CCC(CNC(=O)C3CCCN(c4ncnc5c4nc4n5CCCCC4)C3)CC2)c1 (stereo unspecified) | -1.9%
15 | COC(=O)C1=C(C(=O)OC)C2C=C(C(C)C)C1C(=O)C2(C)O (stereo unspecified) | -4.32%
16 | C=CC[C@]12C[C@@]3(O[C@H](c4ccc(C(F)(F)F)cc4)N=C3C[C@H](c3ccc(OC)cc3)[C@H]1C)N(C1CCN(Cc3ccccc3)CC1)C2=O | -4.57%
17 | C[C@H]1CN([C@@H](C)CO)C(=O)CCCn2nncc2CO[C@@H]1CN(C)C(=O)Nc1ccc(N2CCN(C)CC2)cc1 | -5.34%
18 | CC[C@H](C)[C@H]1CNC(=O)C(=O)N1CC1CCN(CCc2ccc(OC)c(OC)c2)CC1 | 1.44%
19 | COc1ccc(C(=O)NC2CCCc3c2cnn3-c2cccc(C)c2C)c(OC)n1 (stereo unspecified) | 4.34%
20 | N#Cc1ccc(OCCCN2CCC(C(O)(c3ccccc3)c3ccccc3)CC2)c(F)c1 | -9.27%
21 | CCn1c(-c2cc(OC)ccc2OC)csc1=Nc1c(C)n(C)n(-c2ccccc2)c1=O | 12.9% (active)

Row | SMILES | inhibition
22 | O=C(N[C@H](Cc1ccccc1)C(=O)N1CCCN(Cc2cccs2)CC1)[C@H]1O[C@@H](n2ccc(=O)[nH]c2=O)[C@H](O)[C@@H]1O | -5.35%
23 | COc1cc2c(cc1OC)CN(C(=O)c1ccc(S(=O)(=O)N3CCCCCC3)cc1)CC2 | 1.33%
24 | O=C(NS(=O)(=O)c1cccs1)[C@H]1O[C@@H](n2ccc(=O)[nH]c2=O)[C@H](O)[C@@H]1O | -5.05%
25 | CN1C(=O)C(Br)(Br)CC1c1cccnc1 (stereo unspecified) | -8.3%
26 | CN(NC(=O)c1ccccc1F)c1nc(C(F)(F)F)nc2ccccc12 | 0.05%
27 | Cn1c(N)c(C(=O)COC(=O)c2cnc(Cl)c(Cl)c2)c(=O)n(C)c1=O | 18.3% (active)
28 | C=CCN=C1NC(c2ccccc2)C(C(=O)OC)=C(C)N1Cc1ccc(C(F)(F)F)cc1 (stereo unspecified) | -6.78%
29 | Cc1ccc(C)c(NC(=O)COC(=O)c2nn(C)c(=O)c3ccccc23)c1 | -2.16%
30 | OC[C@@H]1CN(Cc2ccc(-c3ccccc3)cc2)C[C@H](n2cnc3c(NC4CCCC4)ncnc32)O1 | 27.1% (active)
31 | COCc1[nH]nc2c1C(c1ccccc1)N(c1ccccc1)C2=O (stereo unspecified) | -6.8%
32 | COc1cc(Nc2nc3ccc(Cl)cc3n3cnnc23)cc(OC)c1OC | -10.3%
33 | CN(CCc1cn[nH]c1)C(=O)CC1C(=O)NCCN1Cc1cccc(Oc2ccccc2)c1 (stereo unspecified) | -7.77%
34 | CC(=NNC(N)=O)c1ccc(Cl)c(-n2cccc2)c1 | -8.67%
35 | CCN(CC(=O)NCc1ccc(Cl)cc1)C(=O)CSc1ccccc1 | 46.6% (active)
36 | CNC(=O)NC(=O)CSc1nnc(-c2ccc(F)cc2)n1CC1CCCO1 (stereo unspecified) | 29.6% (active)
37 | COC(=O)c1ccccc1NC(=O)CSc1n[nH]c(-c2ccncc2)n1 | -2.72%
38 | Cc1ccc(S(=O)(=O)NC(=O)c2cccc(C)c2)cc1 | -0.66%
39 | Cc1nc(N)sc1N=Nc1c(C)n(C)n(-c2ccccc2)c1=O | -1.11%
40 | OC(c1ccccc1)(c1ccccc1)C1CCN(CCCOc2ccc(-c3ccsc3)cc2)CC1 | -4.38%
41 | CCCCOCC1CN(CCCC)S(=O)(=O)c2c(Oc3ccc(F)cc3)cccc2O1 (stereo unspecified) | 2.7%
